PubChem BioAssay (Tox21)
Active and inactive are the calls of the source. The call rests on the fitted dose curve; in most records, active means well fitted curve in the direction sought with a large enough effect in the repeat runs; inconclusive means weak or mixed curves; inactive means flat fitted curve, though single readings scatter.
On the % scale 0 is the no-effect control and ±100 the full control effect.

Assay: qHTS assay to test for compound auto fluorescence at 535 nm (green) in HepG2 cell free culture (AID 720686)
Conditions: Cell-free medium, green autofluorescence 485/535 nm; series mostly up to 91.3 µM
Source text: U.S. Tox21 Program National Center for Advancing Translational Sciences [NCATS] NIH Chemical Genomics Center [NCGC] U.S. Environmental Protection Agency [EPA] National Institutes of Environmental Health Sciences [NIEHS] National Toxicology Program [NTP] U.S. Food and Drug Administration [FDA] Tox21 Assay Overview: Compound auto fluorescence often interferes with screening of the compound library against various biological targets and signaling pathways. Some of these compounds may have fluorophoric properties. Such properties may interfere with the assay outputs resulting in false positives and/or negatives. To decrease such complications and ensure the compound activities are relevant in terms of biological response, the Tox21 10K compound library was screened for auto fluorescence. From the fluorophores used as reporter signals in our screening assays, the auto fluorescence equivalencies of compounds against three fluorophores have been evaluated: Triamterene, Fluorescein and Rose Bengal sodium for blue, green and red fluorescence, respectively. The fluorescence intensities were measured using Excitation/Emission wavelengths at 405/460nm, 485/535nm and 540/590nm for blue, green and red labels, respectively. This assay includes the green fluorescence data.
Tox21 Assay Protocol Summary: 5 uL of culture medium (MEM containing 10% FBS) per well was dispensed into black wall/clear bottom 1536-well plates using a Multidrop Combi Dispenser (ThermoFisher Scientific, Waltham, MA). After 23 nL compound or DMSO vehicle was transferred into assay plate by a pintool work station (Kalypsys, San Diego, CA), fluorescence intensities in the assay plates were measured by an Envision (PerkinElmer, Shelton, CT) plate reader using three labels for measuring blue, green and red fluorescence at […] 460, 535 and 590nm respectively.
With `CCCCOC(=O)CCCCC(=O)OCCCC` the outcome was “inactive”.
With `COC(=O)CC(C(C)=O)C(=O)OC` (stereo not given) the outcome was “inactive”.
For `CC(CCc1ccc(O)cc1)NCCc1ccc(O)c(O)c1` (stereo not given), the outcome was “inactive”.
For `COc1cc(NC(C)CCCN)c2ncccc2c1` (stereo not given), the fluorescence, % of fluorescein control was -0.0264% [at 18.6 µM] (inactive).
With `C=Cc1ccc(OC(C)=O)cc1` the outcome was “inactive”.
With `C1CCCCC1` the outcome was “inactive”.
For `COc1cc(S(=O)(=O)Nc2ccccc2)c(OC)cc1N`, the outcome was “inactive”.
With `C1=CCC2CC=CC2C1` (stereo not given) the outcome was “inactive”.
With `Nc1cccc2c(N)cccc12` the outcome was “inactive”.
For `Nc1ccn([C@H]2CS[C@@H](CO)O2)c(=O)n1`, the outcome was “inactive”.
In the case of `C=C(C)c1ccccc1`, the outcome is reported as “inactive”.
For `CC[C@@H](CO)NCCN[C@@H](CC)CO`, the fluorescence, % of fluorescein control was 0.0013% [at 18.6 µM] (inactive).
In the case of `CCCCCCOC(=O)CCCCC`, the outcome is reported as “inactive”.
In the case of `FC(F)(F)C(F)(F)C(F)(F)C(F)(F)CCI`, the outcome is reported as “inactive”.
In the case of `CCCCCCCC(=O)OCCCCCC`, the outcome is reported as “inactive”.
In the case of `Cc1ccc(N(CCO)CCO)cc1`, the outcome is reported as “inactive”.
For `CCOC(=O)c1c(N)sc2c1CCN(Cc1ccccc1)C2`, the outcome was “inactive”.
With `CNCc1ccc(NC(=O)c2c[nH]c3c2C(=O)CCC3)cc1` the outcome was “inactive”.
With `CCOC(=O)C(C)O` (stereo not given) the outcome was “inactive”.
With `Nc1ccc(N=Nc2ccc(N)cc2)cc1` the outcome was “inactive”.
With `Cc1cc([N+](=O)[O-])ccc1N` the outcome was “inactive”.
For `Cc1ccc(N(CC2=NCCN2)c2cccc(O)c2)cc1`, the outcome was “inactive”.
For `CCN(Cc1cccc(S(=O)(=O)O)c1)c1ccc(C(=C2C=CC(=[N+](CC)Cc3cccc(S(=O)(=O)O)c3)C=C2)c2ccccc2S(=O)(=O)[O-])cc1`, the outcome was “inactive”.
In the case of `C[C@@H]1C[C@H]2[C@@H]3CCC4=CC(=O)C=C[C@]4(C)[C@@]3(F)[C@@H](O)C[C@]2(C)[C@@]1(O)C(=O)COP(=O)(O)O`, the outcome is reported as “inactive”.
With `Nc1ccc(S(=O)(=O)NCc2ccccc2)cc1` the outcome was “inactive”.
With `CCNc1nc(N)nc(Cl)n1` the outcome was “inactive”.
With `CCOC(=O)c1ccc(NC(=O)CN2CCCCC2)cc1` the outcome was “inactive”.
In the case of `O=C1NC(=O)c2cccc3cccc1c23`, the outcome is reported as “inactive”.
In the case of `CC(C)(C)C1(CCc2ccc(Cl)cc2)CO1` (stereo not given), the outcome is reported as “inactive”.
For `CN=C(N)NC(=O)Nc1c(C)cccc1C`, the outcome was “inactive”.
In the case of `CNc1c2c(nn1C)CCCC2`, the outcome is reported as “inactive”.
With `O=P(O)(O)Oc1ccccc1` the outcome was “inactive”.
In the case of `Cc1c[nH]c2ccccc12`, the outcome is reported as “inactive”.
In the case of `CCSC(=O)N(CC)CC`, the outcome is reported as “inactive”.
With `C[C@H](CS)C(=O)N1CCC[C@H]1C(=O)O` the outcome was “inactive”.
With `[Cl][Nd]([Cl])[Cl]` the outcome was “inactive”.
For `COc1ccc(N)c([N+](=O)[O-])c1`, the outcome was “inactive”.
With `CCCC(=O)OC(=O)CCC` the outcome was “inactive”.
With `O=C1c2ccccc2C(=O)c2c(O)ccc(O)c21` the outcome was “inactive”.
With `CCCCCCCCCCCSCC(=O)O` the outcome was “inactive”.
